Sampled rows, rich in hits. Any-hit rate of the full collection: about 12%.
Arbovirus inh = arbovirus infection inhibition; 0.37% of 200,000 active; arbovirus infection cell-based antiviral screen; AID 1251; inhibition, % at 10 µM; in the data active means inhibition above about 30%
Lmaj promast = inhibitors of Leishmania major promastigote growth | Leishmania major promastigotes, resazurin fluorescence viability | inhibition, % at 10 µM | 9% of 200,000 active; in the data active means inhibition above about 50%;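 further: promastigotes grown with compound for 44 hours at 28 °C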
CHOP inh = blocks CHOP induction under ER stress; CHO-K1 CHOP-promoter luciferase, tunicamycin-induced, 15-18 h; inhibition, % at 10 µM; 3.8% of 220,000 active;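 active means compounds that reduced the stress-induced luciferase reporter signal by more than about 70% of percent inhibition, limit read from the data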
WT yeast gro inh = growth inhibition of WT yeast, mitochondrial fusion screen; mitochondrial fusion phenotypic screen, WT strain; 2.1% of 190,000 active; inhibition, % at 10 µM; AID 1362; in the data active means inhibition above about 58%; tested in S. cerevisiae
Each line names hits and unclear results; the compound was inactive in the other large screens.

COc1ccc(/C=C/CN2CCN(Cc3ccc(F)cc3)C(CCO)C2)cc1 (centres undefined)	Lmaj promast 68
COc1cc(CN2CCCC(CCC(=O)NCc3ccc(C)o3)C2)cc2c1OCO2 (centres undefined)	CHOP inh 86
COc1ccc(/C=N/NC(=O)Nc2cccc3nsnc23)cc1OC	CHOP inh 83.0
CC(C(=O)NC(=O)NC1CCCCC1)N1CCN(C(c2ccccc2)c2ccccc2)CC1 (centres undefined)	WT yeast gro inh 73
Cc1cc(S(=O)(=O)NCCCN2CCOCC2)ccc1F	Lmaj promast 90.8
Cc1ccc(C(=O)NCC(=O)OCC(=O)c2ccc3c(c2)NC(=O)CO3)cc1C	none
CCOC(=O)c1cc2sccc2n1CC(=O)OC(C)C	none
Cc1ccc(CNC(=O)C(Cc2ccccc2)NS(=O)(=O)c2cccs2)cc1 (centres undefined)	Lmaj promast 59
COc1ccccc1OCC#CCNC1CCCCC1C (centres undefined)	Lmaj promast 78
Cc1nn(C2CCS(=O)(=O)C2)c(Cl)c1/C=C/C(=O)OCC(=O)c1c[nH]c2ccccc12 (centres undefined)	Lmaj promast 60
Cc1ccc2c(c1)N(C(C)C(=O)NCc1ccc3c(c1)OCO3)C(=O)CO2 (centres undefined)	none (no result: Arbovirus inh, Lmaj promast, WT yeast gro inh)
C/C(=N\NC(=S)NC(C)C)c1ccccc1OC(F)F	none
Cc1nnc(NC(=O)C2CCCN(S(=O)(=O)c3ccccc3C(F)(F)F)C2)s1 (centres undefined)	none
CCc1ccccc1NC(=S)N=Nc1c(O)n(C)c2ccc(S(=O)(=O)N3CCOCC3)cc12	WT yeast gro inh 72.1
CCCCC(=O)Oc1ccccc1C1SCc2cc(C)c(C)cc2CS1	none
CCOc1ccc(N(CC)S(=O)(=O)c2ccc3c(c2)n(C)c(=O)c(=O)n3C)cc1	none
COc1ccc(OC)c(-n2c(=S)[nH]c3c(sc(=S)n3-c3ccccc3)c2=O)c1	none
Cc1nn(Cc2ccc(Cl)c(Cl)c2)c(C)c1NC(=O)c1cn(-c2ccccc2)nc1-c1ccccc1	Lmaj promast 77
Cc1c(C(=O)OC(C)CCN(C)C)oc2ccccc12 (centres undefined)	Lmaj promast 85
C/C(=N/NC(=O)CNC(=O)c1ccccn1)c1ccccc1	none
O=S(=O)(c1ccccc1)c1nc(-c2ccco2)oc1NCc1ccccc1	none
CCC(C)Nc1nc(-c2cccc(OC)c2O)nc2ccccc12 (centres undefined)	Lmaj promast 58.5
COc1ccc(/C=N/NC(=S)Nc2ccccc2)cc1COc1cccc(C)c1C	CHOP inh 91 (no result: Arbovirus inh, Lmaj promast, WT yeast gro inh)
CC(=O)Nc1ccc(S(=O)(=O)N2CC3(C)CC2CC(C)(C)C3)cc1 (centres undefined)	none
CCOC(=O)C1=C(C)N=C2c3ccccc3C(=O)C2C1c1ccc(Cl)cc1 (centres undefined)	Lmaj promast 96, CHOP inh 88
Cc1cc(Cl)c2cc3ccccc3cc2n1	none (no result: Arbovirus inh, Lmaj promast, WT yeast gro inh)
NC(=O)c1ccsc1NC(=O)COC(=O)c1ccccc1NCc1ccco1	CHOP inh 95.6
COc1cc(S(=O)(=O)NCCCN2CCOCC2)ccc1-n1cnnn1	none
COc1ccc(OC)c(CN2CCN(c3ccccc3OC)CC2)c1	none
CCCCc1ccc(NC(=S)NCc2cccnc2)cc1	none
COc1cc(OC)c(NS(=O)(=O)c2cccc(C(=O)OCC(=O)NCC3CCCO3)c2)cc1Cl (centres undefined)	Lmaj promast 80
CC(C)Cc1cc(C(=O)Nc2sc3c(c2C#N)CCC3)no1	none
C#CCn1cnc2c(cnn2-c2ccc(C)c(C)c2)c1=O	WT yeast gro inh 60
Fc1ccc(CN2C3=NCCN3c3ccccc32)cc1	none (no result: Arbovirus inh, Lmaj promast, WT yeast gro inh)
O=C1/C(=C/c2ccccc2[N+](=O)[O-])COc2ccccc21	Lmaj promast 100, CHOP inh 95
COCCOC(=O)C1=C(C)NC(=O)NC1c1cn(-c2ccccc2)nc1-c1cccs1 (centres undefined)	none
CCOC(=O)COc1ccc(/C=C2\NC(=S)N(CC)C2=O)cc1	Lmaj promast 97
Cc1cc(NC(=O)C2CC(c3cccc(Br)c3)=NO2)no1 (centres undefined)	CHOP inh 73
COc1ccc2c(c1)c(=O)oc1cc3oc(C)c(C)c3cc12	none
COc1ccc(OC(=O)COc2ccc(C)cc2)cc1	none
COc1ccccc1CNC(=O)N/C=C/c1ccc(Cl)cc1	none
O=c1oc2ccccc2cc1-c1nc2ccccc2o1	none
Cc1ccccc1N1CCN(Cc2cccc(C(=O)O)c2)CC1	none
CCOc1ccc(OCC)c(S(=O)(=O)NCCCN2CCOCC2)c1	none

Bioassay records deposited in PubChem BioAssay by several laboratories.
